# Calls of active or inactive are those of the source. How the source made its calls: active means hit-call score of the fitted dose curve at least 0.9, where 1 is the maximum; inactive means score below 0.9.
# Assay: ATG_GRE_CIS: Attagene CIS-FACTORIAL HepG2 Assay for human Glucocorticoid Response Elements (GRE) (AID 2282947)
# Settings: HepG2 GRE cis-reporter, Attagene multiplex mRNA; actives raise or lower the signal
# Outline: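 HepG2 cells transiently transfected with multiple cis-promoter reporter units measure endogenous TF activity; 24 h compound exposure. Reporter mRNA quantified by RT-PCR, FAM labelling, HpaI digestion and capillary electrophoresis; bidirectional fit vs DMSO baseline.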
row,SMILES,outcome
1,O=C(O)C(F)(F)OC(F)(F)C(F)(F)OC(F)(F)C(=O)O,inactive
2,N#Cc1cc([N+](=O)[O-])ccc1N,inactive
3,COP(=O)(O)OC,inactive
4,CCOS(=O)(=O)OCC,inactive
5,Nc1cc2c3c(c1)C(c1ccccc1)=N[C@@H](NC(=O)c1cccnc1)C(=O)N3CC2,inactive
6,Oc1ccc(I)cc1,inactive
7,C/C(=N\NC(=O)Nc1cc(F)cc(F)c1)c1ncccc1C(=O)O,inactive
8,CCOP(=S)(OCC)SCSCC,inactive
9,OCC(F)(F)OC(F)(F)C(F)(F)OC(F)(F)C(F)(F)OC(F)(F)CO,inactive
10,[N-]=[N+]=[N-],inactive
11,O=S1(=O)OCC2C(CO1)C1(Cl)C(Cl)=C(Cl)C2(Cl)C1(Cl)Cl (centres undefined),inactive
12,Oc1ccccc1Br,inactive
13,FC(F)(F)C(F)(C(F)(F)F)C(F)(F)C(F)(F)CC1CO1 (centres undefined),inactive
14,C=CC(=O)OCC(CC)(COC(=O)C=C)COC(=O)C=C,inactive
15,CC1(C)CN=C(NN=C(/C=C/c2ccc(C(F)(F)F)cc2)/C=C/c2ccc(C(F)(F)F)cc2)NC1,inactive
16,CCOP(=S)(OCC)SCn1nnc2ccccc2c1=O,inactive
17,O=C(O)C=CC(F)(C(F)(F)F)C(F)(F)F,inactive
18,O=C(O)C(F)(OC(F)(F)C(F)(F)C(F)(F)F)C(F)(F)F (centres undefined),inactive
19,CC1=C(C(=O)Nc2ccccc2)S(=O)(=O)CCO1,inactive
20,O=P1(N(CCCl)CCCl)NCCCO1 (centres undefined),inactive
21,OCC1CO1 (centres undefined),inactive
22,Nc1ccc(Cl)cc1,inactive
23,CNC(=O)Oc1ccc(N(C)C)c(C)c1,inactive
24,Nc1ccc(Sc2ccc(N)cc2)cc1,inactive

# Reference: PubChem BioAssay (EPA / NIEHS)
